BoNT-A LC inh2 – blocks Botulinum neurotoxin A light chain protease; multiplex microsphere protease substrate cleavage, flow cytometry; inhibition, % at 10 µM; 360,000 tested, 0.17% active; AID 588499; also: plate controls were buffer without enzyme for full effect and enzyme alone for no effect
SARS 3CLpro inh – SARS-CoV 3CLpro protease inhibition; recombinant SARS-CoV 3CLpro, quenched FRET peptide cleavage; P0C6X7; inhibition, % at 6 µM; 290,000 tested, 0.14% active; in the data active = inhibition above about 12%
Autofluor counter – counter-screen for toxin protease inhibitors: compound fluorescence. fluorescence intensity (test concentration not listed). 360,000 tested, 3.1% active. compound autofluorescence counterscreen, microsphere flow cytometry; active compounds read high; in the data active = fluorescence intensity above about 16000; inconclusive = no clear call, values can overlap the other calls
VHR inh abs – inhibitors of human VHR1 phosphatase (DUSP3) | AID 1654 | 290,000 tested, 0.52% active | recombinant VHR phosphatase, pNPP absorbance | P51452 | inhibition, % at 13.3 µM; in the data active = inhibition above about 50%
Target sequence (P51452 whole entry, looked up): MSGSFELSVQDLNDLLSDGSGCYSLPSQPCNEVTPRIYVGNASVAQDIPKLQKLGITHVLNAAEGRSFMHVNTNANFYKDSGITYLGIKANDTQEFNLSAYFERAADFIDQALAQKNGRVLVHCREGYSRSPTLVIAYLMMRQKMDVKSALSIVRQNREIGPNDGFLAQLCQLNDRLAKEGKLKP
Anthrax LF prot – blocks Bacillus anthracis lethal factor protease | inhibition, % at 10 µM | P15917 | 360,000 tested, 0.12% active | multiplex microsphere protease cleavage assay, LF; also: plate controls were buffer without enzyme for full effect and enzyme alone for no effect
BoNT-F LC inh – BoNT F light chain protease inhibition; Multiplex microsphere protease cleavage assay, flow cytometry; inhibition, % at 10 µM; 360,000 tested, 0.22% active; AID 588497; in the data active = inhibition above about 35%, passing the limit was not always enough; inconclusive = no clear call, values can overlap the other calls; also: plate controls were buffer without enzyme for full effect and enzyme alone for no effect
An asterisk follows results filed as active. Hits are enriched below; roughly 3.9% of the tested compounds scored in any of these assays. Rule as the data show it, unless noted: active = inhibition above about 30%; inconclusive = no clear call, values can overlap the other calls; inactive = below that.

For CSc1ccc(C(=O)C2CCCN(C(=O)Cn3cnnn3)C2)cc1 (stereo not drawn) the results were BoNT-A LC inh2 -1, SARS 3CLpro inh -2, Autofluor counter inconclusive, VHR inh abs 6, Anthrax LF prot -2 and BoNT-F LC inh -4.
`Cc1cc(NC(=O)CCCC(=O)N(CC(=O)NCCc2ccccc2)Cc2ccc(F)cc2)no1` gave BoNT-A LC inh2 -3, SARS 3CLpro inh -1, Autofluor counter 20415*, VHR inh abs 21, Anthrax LF prot -5 and BoNT-F LC inh -4.
For O=C(Cn1ccc(=O)[nH]c1=O)Nc1ccc(O)c([N+](=O)[O-])c1 the results were BoNT-A LC inh2 0, Autofluor counter 2829, Anthrax LF prot 2 and BoNT-F LC inh -2.
Screening O=C(CSc1ncnc2nc[nH]c12)N1CCN(c2ccc(Cl)cc2)CC1 returned BoNT-A LC inh2 0, SARS 3CLpro inh 4, Autofluor counter 16576*, VHR inh abs 18, Anthrax LF prot -4 and BoNT-F LC inh 3.
`O=C(COc1ccc(Cl)cc1Br)OCC(=O)c1ccc[nH]1` gave BoNT-A LC inh2 -1, Autofluor counter 5457, Anthrax LF prot 5 and BoNT-F LC inh 2.
Screening CC(=O)c1ccc(N2C(=O)CC(N3CCN(S(=O)(=O)c4cc(C)ccc4C)CC3)C2=O)cc1 (stereo not drawn) returned BoNT-A LC inh2 0, Autofluor counter 3800, Anthrax LF prot -4 and BoNT-F LC inh -2.
O=C(NC1CC1)c1cc2cc3ccccc3nc2s1 was read as BoNT-A LC inh2 2, SARS 3CLpro inh -5, Autofluor counter 5181, VHR inh abs 15, Anthrax LF prot 4 and BoNT-F LC inh 2.
`Nc1c(-c2ccc(Cl)cc2)cnn1-c1cccc([N+](=O)[O-])c1` gave BoNT-A LC inh2 -1, SARS 3CLpro inh 7, Autofluor counter 9876, VHR inh abs 27, Anthrax LF prot -9 and BoNT-F LC inh -9.
`Cc1cccc(-n2nnnc2SCC(=O)NCCN2C(=O)CSC2=O)c1` gave BoNT-A LC inh2 -1, SARS 3CLpro inh -4, Autofluor counter 22931*, VHR inh abs 14, Anthrax LF prot -2 and BoNT-F LC inh -1.
For O=c1[nH]c(N/N=C/c2ccc(O)cc2)nc2ccccc12 the results were BoNT-A LC inh2 0, SARS 3CLpro inh -6, Autofluor counter 2526, VHR inh abs 1, Anthrax LF prot 1 and BoNT-F LC inh -2.
For Cc1cc(C(=O)NCCCN2CCCC2=O)no1 the results were BoNT-A LC inh2 inconclusive, SARS 3CLpro inh -3, Autofluor counter 26454*, VHR inh abs 6, Anthrax LF prot -4 and BoNT-F LC inh -12.
`CC(Sc1ccccn1)C(=O)Nc1ccccc1` (stereo not drawn) gave BoNT-A LC inh2 0, SARS 3CLpro inh -1, Autofluor counter 20487*, VHR inh abs 10, Anthrax LF prot -4 and BoNT-F LC inh 0.
For O=C(OC1CSc2nc3ccccc3n2C1)c1ccco1 (stereo not drawn) the results were BoNT-A LC inh2 1, SARS 3CLpro inh -3, Autofluor counter 21891*, VHR inh abs 19, Anthrax LF prot -5 and BoNT-F LC inh 0.
`CCC(=O)Nc1ccc(N2CCCCC2)c(C(=O)Nc2ccc(OC)cc2)c1` gave BoNT-A LC inh2 2, SARS 3CLpro inh 4, Autofluor counter 5740, VHR inh abs 4, Anthrax LF prot 2 and BoNT-F LC inh 6.
`CN(C)CCCNS(=O)(=O)c1ccc(-n2nnc3ccccc32)c([N+](=O)[O-])c1` gave BoNT-A LC inh2 -1, SARS 3CLpro inh 3, Autofluor counter 5843, VHR inh abs 58*, Anthrax LF prot -2 and BoNT-F LC inh -14.
CCCC(C)c1nnc(NC(=O)c2cc(C(=O)OC)cc([N+](=O)[O-])c2)s1 (stereo not drawn) was read as BoNT-A LC inh2 inconclusive, SARS 3CLpro inh 2, Autofluor counter 16199*, VHR inh abs 4, Anthrax LF prot 0 and BoNT-F LC inh -2.
COc1cccc(/C=C2\N=C(C3CCCCC3)OC2=O)c1OC was read as BoNT-A LC inh2 0, SARS 3CLpro inh 0, Autofluor counter 4068, VHR inh abs 12, Anthrax LF prot -4 and BoNT-F LC inh -2.
`Cc1cccc(NC(=O)CNC(=O)[C@H]2O[C@@H](n3ccc(=O)[nH]c3=O)[C@H](O)[C@@H]2O)c1C` gave BoNT-A LC inh2 -1, Autofluor counter 5561, Anthrax LF prot -4 and BoNT-F LC inh -7.
CCCCCCCC(=O)NNC(=O)c1ccc([N+](=O)[O-])cc1 was read as BoNT-A LC inh2 -4, SARS 3CLpro inh -2, Autofluor counter 24645*, VHR inh abs 10, Anthrax LF prot -2 and BoNT-F LC inh -5.
For Cc1cc(C)n(Cc2ccc(NC(=O)c3c([N+](=O)[O-])c(C)nn3C)cc2)n1 the results were BoNT-A LC inh2 4, SARS 3CLpro inh 2, Autofluor counter 21819*, VHR inh abs 18, Anthrax LF prot -2 and BoNT-F LC inh 4.
`CCOC(=O)c1nn(-c2ccc(OCC)cc2)c2nc(CC(C)C)c(C#N)c(=O)n12` gave BoNT-A LC inh2 -2, SARS 3CLpro inh -1, Autofluor counter 16776*, VHR inh abs 4, Anthrax LF prot -3 and BoNT-F LC inh -4.
`CCOC(=O)N1CCN(c2nnnn2-c2ccccc2)CC1` gave BoNT-A LC inh2 1, SARS 3CLpro inh -4, Autofluor counter 4219, VHR inh abs -16, Anthrax LF prot 2 and BoNT-F LC inh -16.
Screening Cc1noc(C)c1COc1cccc(C(=O)OC(C)C(=O)Nc2ccc3c(c2)OCO3)c1 (stereo not drawn) returned BoNT-A LC inh2 4, SARS 3CLpro inh 8, Autofluor counter 19670*, VHR inh abs 39, Anthrax LF prot 0 and BoNT-F LC inh 0.
For Cc1ccc(S(=O)(=O)n2nc(-c3ccco3)nc2N)cc1 the results were BoNT-A LC inh2 0, SARS 3CLpro inh 4, Autofluor counter 3780, VHR inh abs 16, Anthrax LF prot -4 and BoNT-F LC inh -6.
`COc1cc2[nH]c(=S)n(C3CCCC3)c(=O)c2cc1OC` gave BoNT-A LC inh2 -1, SARS 3CLpro inh 5, Autofluor counter 23713*, VHR inh abs 4, Anthrax LF prot -1 and BoNT-F LC inh -1.
`COc1cccc(NC(=O)C2CCN(S(=O)(=O)c3ccc4c(c3)OCCO4)CC2)c1` gave BoNT-A LC inh2 0, SARS 3CLpro inh 6, Autofluor counter 22969*, VHR inh abs 15, Anthrax LF prot -8 and BoNT-F LC inh -3.
`COC(=O)c1cc(C(=O)OCC(=O)Nc2ccc(N3CCOCC3)cc2)cc([N+](=O)[O-])c1` gave BoNT-A LC inh2 0, Autofluor counter 3826, Anthrax LF prot 6 and BoNT-F LC inh -5.
COc1ccc(CC(=O)N2CCc3ccccc32)cc1 was read as BoNT-A LC inh2 0, SARS 3CLpro inh -2, Autofluor counter 3680, VHR inh abs 4, Anthrax LF prot -2 and BoNT-F LC inh -18.
O=C(C1CC1)N(Cc1ccco1)c1nc(-c2ccccc2)cs1 was read as BoNT-A LC inh2 -2, SARS 3CLpro inh -3, Autofluor counter 23051*, VHR inh abs -26, Anthrax LF prot -1 and BoNT-F LC inh -6.

Bioassay records from PubChem.
